TDP1 block = inhibitors of human tyrosyl-DNA phosphodiesterase TDP1; Q9NUW8; recombinant TDP1, AlphaScreen DNA substrate cleavage; Potency, µM (doses to about 130 µM), without a hit: top-dose activity change, negative = inhibition, most hits filed as inhibitors; hit rate 0.28% among 350,000; further: potency means the concentration at half of the fitted maximal effect; on the % scale 0 is the no-effect control and ±100 the full control effect; nearly all actives have a fitted effect of over 40% in size
Target sequence (Q9NUW8 whole entry, looked up): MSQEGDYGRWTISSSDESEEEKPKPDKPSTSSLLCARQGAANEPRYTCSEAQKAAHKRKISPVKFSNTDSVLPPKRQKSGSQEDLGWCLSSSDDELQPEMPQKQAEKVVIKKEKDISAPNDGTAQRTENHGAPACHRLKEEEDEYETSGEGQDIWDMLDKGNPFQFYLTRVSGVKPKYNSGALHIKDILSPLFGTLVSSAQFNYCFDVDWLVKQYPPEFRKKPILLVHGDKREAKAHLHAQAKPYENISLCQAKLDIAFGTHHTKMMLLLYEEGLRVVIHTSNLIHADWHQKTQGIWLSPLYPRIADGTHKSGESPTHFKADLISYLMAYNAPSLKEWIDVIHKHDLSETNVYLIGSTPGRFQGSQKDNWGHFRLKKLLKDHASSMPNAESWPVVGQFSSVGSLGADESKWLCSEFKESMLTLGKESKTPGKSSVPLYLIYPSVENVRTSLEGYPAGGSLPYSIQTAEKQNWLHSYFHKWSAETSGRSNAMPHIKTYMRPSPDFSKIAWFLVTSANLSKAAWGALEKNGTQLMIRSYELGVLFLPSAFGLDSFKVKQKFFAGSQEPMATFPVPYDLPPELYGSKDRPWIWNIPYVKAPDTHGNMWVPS
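Steps: enzyme plus compound, 15 min RT; add biotin/phosphotyrosine-FITC oligonucleotide (15 nM final), react 5 min; add donor/acceptor beads (10 ug/ml final), 10 min; read AlphaScreen. Tdp1 at 1 nM final.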
TGFb SMAD3 inh = TGF-b pathway inhibition. HepG2 CAGA-GFP TGF-b/SMAD3 reporter, GFP fluorescence, 18 h; TGF-beta stimulated, 500 pg/mL final. Potency, µM (titrated, usually from 46.1 µM), inactives show top-dose activity, negative = inhibition, hits mostly inhibitors. hit rate 1.2% among 410,000; further: potency means the concentration at half of the fitted maximal effect; on the % scale 0 is the no-effect control and ±100 the full control effect; nearly all actives have a fitted effect of over 65% in size
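Inhibition of TGF-beta-driven CAGA-GFP reporter expression in HEPG2 cells is measured by cellular GFP fluorescence after 18 h stimulation with 500 pg/mL recombinant TGF-beta in 1% FBS medium at 37 degrees C.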
TDP1 cell noCPT = qHTS for Inhibitors of human tyrosyl-DNA phosphodiesterase 1 (TDP1): qHTS in cells in absence of CPT; DT40 Tdp1-/- hTDP1 cells, no CPT, ATP luminescence, 48 h; hit rate 15% among 420,000; AID 686978, 2013; Potency, µM (series often up to 46.2 µM), without a hit: top-dose activity change, negative = growth inhibition, usual class: inhibitors; further: potency means the concentration at half of the fitted maximal effect; on the % scale 0 is the no-effect control and ±100 the full control effect; nearly all actives have a fitted effect of over 55% in size
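Camptothecin absent (DMSO only). Human TDP1-complemented DT40 knockout cells, 400 cells/well, 37 °C for minimum 48 hr; ATP measured via CellTiter-Glo, 30 min dark incubation, luminescence.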
DT40 TDP1 CPT = DT40-hTDP1 cell growth loss with CPT; chicken DT40 Tdp1-/-;hTDP1 cells + 20 nM CPT, ATP luminescence, 48 h; Potency, µM (top dose mostly 46.2 µM), for the others: at the top dose activity change, negative = growth inhibition, usual class: inhibitors; hit rate 12% among 420,000; AID 686979; further: potency means the concentration at half of the fitted maximal effect; on the % scale 0 is the no-effect control and ±100 the full control effect; nearly all actives have a fitted effect of over 55% in size
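Chicken DT40 Tdp1-/- cells complemented with human TDP1, 400 cells/well, exposed to compounds plus 20 nM camptothecin for at least 48 h at 37 C; viability read as ATP content by CellTiter-Glo luminescence.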
IL-1B inflam inh = blocks inflammasome-driven IL-1 beta release. THP-1 LPS/ATP IL-1B secretion, AlphaLISA, 16 h; hits give low values. activity change, % at 57.5 µM. hit rate 4.7% among 360,000; in the data active means activity change below about -50%; inconclusive means mostly about -30% to -49%; further: on the % scale 0 is the no-effect control and ±100 the full control effect
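THP-1 cells pretreated 1 hr with compounds (up to 57.5 uM final), then stimulated with LPS (250 ng/mL final) plus ATP (1.25 mM final); secreted IL-1B measured by AlphaLISA after 16 hr, decreased signal indicating inhibition.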
HepG2 tox = counter-screen for TGF-b inhibitors: cytotoxicity in HepG2 cells; Potency, µM (titrated, usually from 46.1 µM), inactives show at the top dose activity change, negative = cytotoxicity, most hits filed as cytotoxic; HepG2 CAGA-GFP viability, ATP luminescence, 18 h; hit rate 0.76% among 410,000; further: potency means the concentration at half of the fitted maximal effect
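HepG2 CAGA-GFP cells (1000/well, DMEM with 1% FBS) received compound, then TGF-beta at 500 pg/mL final, and were incubated 18 hours at 37 degrees C. Viability was read by CellTiter-Glo luminescence. Media-only wells were set as complete cell-killing and DMSO as no toxicity.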
An asterisk follows results filed as active; ? = inconclusive; / = no result given; [ ] = remark or other dose. The list is not random: actives were taken first. Their share in the collection is about 18%. Unless noted, the call rests on the fitted dose curve; in most records, active means well fitted curve in the direction sought with a large enough effect; inconclusive means small, poorly fitted or top-dose-only effect, or another doubt; inactive means no such curve, though single readings can be large; an effect the other way counts as inactive or inconclusive.

SMILES	TDP1 block	TGFb SMAD3 inh	TDP1 cell noCPT	DT40 TDP1 CPT	IL-1B inflam inh	HepG2 tox
CC1(c2ccccc2)O[C@@H]2C[C@H]3[C@@H]4CCC5=CC(=O)C=C[C@]5(C)[C@@]4(F)[C@@H](O)C[C@]3(C)[C@]2(C(=O)CO)O1 (some centres not stated)	-1%	0%	?	?	-67*	-30%
O=C(Cc1c(F)cccc1Cl)N1CCN(S(=O)(=O)c2cccs2)CC1	0%	2%	-1%	-2%	18	-9%
CC(C)COc1cccc(C(=O)N(C)CC(=O)Nc2cccc3ccccc23)c1	-1%	-13%	18µM*	18µM*	-19	-29%
Cc1cc(O)c(C)c(O)c1C(=O)O	-9%[56.1 µM]	/	-13%	0%	/	/
CC(=O)c1cc(-c2ccc(F)cc2)n(CCC(=O)Nc2cccnc2)c1C	1%	1%	-17%	0%	18	-3%
COC(=O)c1c(NC(=O)COc2cc(C)c(Cl)c(C)c2)sc2c1CCCC2	-3%[12.3 µM]	-11%	16%	0%	/	0%
CCOc1ccc(Sc2cc(C(=O)NCc3ccc(F)cc3)c3ccccc3n2)cc1	8%	-25%	?	-27%	/	-22%
OCC[C@H]1C[C@H](O)[C@@H](O)[C@@]2(CCCc3ccccc3O2)O1	-2%	14%	-8%	14%	12	15%
c1ccc(-c2cc3c(N4CCN(c5ccccc5)CC4)ncnc3s2)cc1	5%	?	18µM*	?	-30	-22%
CCC(=O)N1CCc2cc(S(=O)(=O)NCc3ccc(C)cc3)ccc21	2%	?	18µM*	23µM*	/	-28%
COc1ccc2[nH]c(C)c(CCNC(=S)Nc3cc(C)ccc3C)c2c1	7%	-11%	9.2µM*	8.2µM*	4	-29%
O=C(NCCCc1nc2ccccc2n1Cc1c(F)cccc1Cl)C1CCCCC1	-3%	6%	-12%	-15%	/	5%
O=C(COC(=O)C1c2ccccc2Oc2ccccc21)NC1CCS(=O)(=O)C1 (configuration not stated)	10%	-3%	?	?	3	-26%
O=C(COc1ccc(Cl)cc1)NCCS(=O)(=O)N1CCN(c2ccccc2F)CC1	1%	-23%	?	?	6	-6%
N#C/C(=N/Nc1ccc([N+](=O)[O-])cc1)C(=N)N1CCCCC1	9%	-20%	-1%	-18%	-20	-9%
CCC(=NNC(=O)c1ccc2c(c1)nc(C)n2CC)c1cc(F)ccc1O	2%	?	12µM*	13µM*	81	-19%
COCCn1c(C)cc(C(=O)COc2ccc(N(C)S(=O)(=O)c3ccc(C)cc3)cc2)c1C	4%	-13%	?	18µM*	2	-24%
O=C(Nc1ccc(Cl)cc1)C1=Cc2ccccc2OC1	3%	-22%	23µM*	?	-27	-30%
CC[C@H](C)[C@H](NC(=O)[C@@H]1CCCN1C(=O)[C@H](Cc1cnc[nH]1)NC(=O)[C@@H](NC(=O)[C@H](Cc1ccc(O)cc1)NC(=O)[C@@H](NC(=O)[C@H](CCCN=C(N)N)NC(=O)CNC)C(C)C)[C@@H](C)CC)C(=O)O	10%	/	/	/	/	/
Cc1ccc(C)c(CSC2=NC(C)(C)Nc3ccccc32)c1	/	/	?	?	/	-59%
CN=C(C)/C(C(=O)OC)=C(/O)c1c(F)cccc1F	3%	-8%	-3%	14%	0	-5%
COc1ccccc1C(=Cc1ccc([N+](=O)[O-])cc1)C(=O)O	/	1%	6%	4%	9	-22%
CSc1ncc2c(=O)[nH]c(-c3ccccc3)nc2n1	/	-9%	-10%	2%	-74*	-8%
CCCCCCCCNCCS(=O)(=O)NCc1ccc(OC)cc1	/	?	?	?	-50*	-113%
Cc1cc(Cl)cc(Cl)c1OCCOc1cccc2cccnc12	0%	11µM*	?	23µM*	-22	-49%
SMILES	TDP1 block	TGFb SMAD3 inh	TDP1 cell noCPT	DT40 TDP1 CPT	IL-1B inflam inh	HepG2 tox
CCNC(=S)N/N=C(\C)c1ccc2ccccc2c1OC(F)F	2%	?	16µM*	23µM*	32	-13%
Cc1noc(C)c1-c1nc(Nc2ccncc2)c2ccccc2n1	28µM*	/	?	-12%	/	/
CSc1nc2sc3c(c2c(=O)n1CC(C)C)CC(C)(C)OC3	-1%	7%	-13%	6%	-8	0%
CN(C)S(=O)(=O)c1ccc(NC(=O)CSc2nnc(-c3ccco3)n2N)cc1	0%	0%	-6%	-16%	-10	1%
Cc1ccc(NC2=C(NCCO)C(=O)c3ccccc3C2=O)cc1	8%	?	?	13µM*	-17	-21%
COc1ccc(C2(CNC(=O)CCC(=O)O)CCCC2)cc1OC	4%	-11%	-11%	10%	30	9%
Cc1ccc(NC(=O)CN2C(=O)C(C)(C)c3cc(S(=O)(=O)N4CCCCC4)ccc32)c(Br)c1	3%	7%	?	-21%	/	0%
Cc1cc(C)c(S(=O)(=O)N2CCCC(C(=O)NCCC3=CCCCC3)C2)c(C)c1 (configuration not stated)	0%	1%	21µM*	?	-6	-3%
Cc1c(CN2CCCC(C(=O)Nc3cccc(-n4cccn4)c3)C2)cnn1C (configuration not stated)	3%	-9%	-6%	-11%	1	-31%
CCN(CC(=O)Nc1ccc(NC(C)=O)cc1)C(=O)CC1OC(=O)c2ccccc21 (configuration not stated)	0%	14%	2%	-1%	16	6%
CN(C)CCNC(=O)c1onc(CSc2ccc(F)c(F)c2)c1C(=O)NCCN(C)C	-1%	10%	16µM*	-26%	?	-28%
CN(C(=O)c1ccco1)c1nc(-c2ccc(Cl)cc2)cs1	/	-5%	?	?	?	-3%

Bioassay records: PubChem, National Center for Advancing Translational Sciences (NCATS)
